Screens: PubChem BioAssay, several laboratories
This is a sample that favours compounds with a hit; in the whole collection about 3.6% have one here.
CRFBP-R2 block: antagonists of CRF-binding protein/CRF-R2 receptor complex; HEK293 CRF-R2/CRF-BP, CRF-induced calcium fluorescence; 350,000 tested, 0.59% active; AID 588475; inhibition, % at 11.8 µM;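 active means inhibition of the ligand-induced calcium signal above about 50% at the single tested concentration, limit read from the data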
Myeloid diff MLP: promotes myeloid progenitor differentiation; ER-HoxA9 myeloid progenitors, lysozyme-GFP differentiation, flow cytometry; calls only at 10 µM; 360,000 tested, 1% active;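 active means normalized GFP-positive differentiation at or above the plate's own cutoff, the solvent-only control mean plus 3 SD; inconclusive means no clear call, values can overlap the other calls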;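 further: cells exposed to compound for four days before flow analysis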
NadD inh: inhibitors of Staphylococcus aureus NadD; purified NadD enzyme, colorimetric absorbance read-out; inhibition, % at 20 µM; 360,000 tested, 0.78% active; AID 602399; in the data active means inhibition above about 26%
NRP1-CendR mod: alters CendR peptide binding to human NRP-1; FAM-RPARPAR peptide binding to NRP-1, fluorescence polarization; inhibition, % at 25 µM; 360,000 tested, 0.85% active; AID 602438;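 active means inhibition or corrected inhibition above about 18%, plus a signal ratio from 0.5 to 1.5, limit read from the data, passing the limit was not always enough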
FAS-TE inh: inhibitors of human fatty acid synthase thioesterase domain; P49327; recombinant FAS-TE, OMFH fluorogenic substrate, fluorescence endpoint; inhibition, % at 15 µM; 360,000 tested, 0.67% active;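 active means compounds whose normalised, plate-corrected inhibition of enzyme fluorescence in the single-dose primary screen is 50% or more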;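 further: 0% = DMSO with enzyme and 100% = substrate without enzyme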
Target sequence (P49327 whole entry, looked up, the tested form may be a part): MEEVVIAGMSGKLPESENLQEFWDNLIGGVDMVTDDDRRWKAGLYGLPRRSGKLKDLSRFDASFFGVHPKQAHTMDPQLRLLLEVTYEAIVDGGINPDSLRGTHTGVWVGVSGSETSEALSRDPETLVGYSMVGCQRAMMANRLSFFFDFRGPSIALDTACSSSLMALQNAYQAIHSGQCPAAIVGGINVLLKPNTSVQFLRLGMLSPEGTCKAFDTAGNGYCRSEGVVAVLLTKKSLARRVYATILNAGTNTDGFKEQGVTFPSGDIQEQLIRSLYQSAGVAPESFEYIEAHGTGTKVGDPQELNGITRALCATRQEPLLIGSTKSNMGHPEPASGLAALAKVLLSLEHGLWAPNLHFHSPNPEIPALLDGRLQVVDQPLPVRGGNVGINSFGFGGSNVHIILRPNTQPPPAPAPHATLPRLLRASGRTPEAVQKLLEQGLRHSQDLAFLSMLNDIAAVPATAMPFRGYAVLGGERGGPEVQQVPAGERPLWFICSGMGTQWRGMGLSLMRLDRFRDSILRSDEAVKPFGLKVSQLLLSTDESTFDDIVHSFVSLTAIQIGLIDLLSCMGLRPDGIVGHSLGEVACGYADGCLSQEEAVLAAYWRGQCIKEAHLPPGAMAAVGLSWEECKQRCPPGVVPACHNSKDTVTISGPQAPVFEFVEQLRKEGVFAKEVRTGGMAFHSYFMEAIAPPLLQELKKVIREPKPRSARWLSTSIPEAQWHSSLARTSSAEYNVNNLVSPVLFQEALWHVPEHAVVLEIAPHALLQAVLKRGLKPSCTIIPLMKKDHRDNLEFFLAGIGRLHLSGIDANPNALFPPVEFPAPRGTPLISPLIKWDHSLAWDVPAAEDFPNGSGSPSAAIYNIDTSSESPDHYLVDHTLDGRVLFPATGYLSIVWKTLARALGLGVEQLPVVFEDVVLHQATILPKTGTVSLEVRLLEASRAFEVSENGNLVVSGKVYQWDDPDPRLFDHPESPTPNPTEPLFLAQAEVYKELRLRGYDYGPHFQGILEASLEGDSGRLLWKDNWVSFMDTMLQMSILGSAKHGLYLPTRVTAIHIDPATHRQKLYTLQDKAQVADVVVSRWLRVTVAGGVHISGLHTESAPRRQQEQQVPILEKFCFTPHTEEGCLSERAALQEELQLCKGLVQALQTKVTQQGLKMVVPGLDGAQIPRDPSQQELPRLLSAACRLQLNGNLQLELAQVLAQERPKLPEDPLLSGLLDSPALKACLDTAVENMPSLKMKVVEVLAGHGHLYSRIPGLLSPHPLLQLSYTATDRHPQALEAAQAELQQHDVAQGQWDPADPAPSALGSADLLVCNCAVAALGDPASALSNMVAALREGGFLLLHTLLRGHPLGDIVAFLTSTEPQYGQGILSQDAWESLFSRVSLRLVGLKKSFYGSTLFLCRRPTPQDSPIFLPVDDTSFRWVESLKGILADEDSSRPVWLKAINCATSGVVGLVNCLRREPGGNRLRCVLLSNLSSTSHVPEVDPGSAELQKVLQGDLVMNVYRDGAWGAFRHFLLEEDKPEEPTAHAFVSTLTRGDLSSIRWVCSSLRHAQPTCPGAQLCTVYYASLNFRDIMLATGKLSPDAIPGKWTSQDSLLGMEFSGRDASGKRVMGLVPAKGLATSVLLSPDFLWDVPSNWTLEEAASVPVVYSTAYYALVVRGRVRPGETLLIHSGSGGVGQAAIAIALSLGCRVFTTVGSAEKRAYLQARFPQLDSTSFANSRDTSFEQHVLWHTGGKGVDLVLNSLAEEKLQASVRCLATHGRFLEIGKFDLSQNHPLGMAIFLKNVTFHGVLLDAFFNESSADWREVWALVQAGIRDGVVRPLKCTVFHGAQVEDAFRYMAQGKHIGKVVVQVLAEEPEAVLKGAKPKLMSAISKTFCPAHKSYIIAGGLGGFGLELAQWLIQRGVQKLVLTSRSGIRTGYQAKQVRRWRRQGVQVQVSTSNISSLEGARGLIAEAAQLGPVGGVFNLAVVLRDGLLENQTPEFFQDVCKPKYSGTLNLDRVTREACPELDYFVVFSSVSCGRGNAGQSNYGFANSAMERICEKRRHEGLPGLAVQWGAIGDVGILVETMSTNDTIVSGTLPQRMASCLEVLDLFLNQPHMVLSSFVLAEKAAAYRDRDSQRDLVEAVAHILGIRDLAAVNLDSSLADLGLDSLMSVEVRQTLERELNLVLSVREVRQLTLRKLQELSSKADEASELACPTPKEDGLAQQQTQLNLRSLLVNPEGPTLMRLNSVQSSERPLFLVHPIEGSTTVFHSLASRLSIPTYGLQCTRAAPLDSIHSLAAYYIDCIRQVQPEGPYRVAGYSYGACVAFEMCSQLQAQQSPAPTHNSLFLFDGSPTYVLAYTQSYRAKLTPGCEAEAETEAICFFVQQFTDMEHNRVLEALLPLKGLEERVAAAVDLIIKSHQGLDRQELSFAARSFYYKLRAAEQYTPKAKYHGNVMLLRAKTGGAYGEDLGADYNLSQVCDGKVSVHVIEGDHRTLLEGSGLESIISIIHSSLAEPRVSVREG
FAS-TE conf: FAS thioesterase (human) inhibition, confirmation | AID 624325 | shares compounds with FAS-TE inh | 2,300 tested, 45% active | recombinant FAS-TE, OMFH fluorogenic substrate, fluorescence | inhibition, % at 15 µM;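 active means compounds inhibiting the enzyme by at least 50% at 15 µM in any one of the replicates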;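 further: 0% = enzyme with DMSO only and 100% = wells lacking enzyme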
Numbers without * were called inactive; i = inactive; u = inconclusive; x = no result given.

SMILES	CRFBP-R2 block	Myeloid diff MLP	NadD inh	NRP1-CendR mod	FAS-TE inh	FAS-TE conf
CC(=O)c1cc(C#N)c(SCCC(C)C)nc1C	-3	i	-3	6	56*	48
CC[C@@]12C(=O)N(c3cccc(Br)c3)C(=O)N1[C@H](c1ccc(Cl)cc1)[C@@H]1C(=O)N(C3CCCCC3)C(=O)[C@@H]12	-24	i	9	0	87*	19
COC(=O)c1cc(C(=O)Nc2nnc(CC(C)C)s2)cc([N+](=O)[O-])c1	-26	i	6	4	51*	30
COc1cc(C2C(C(=O)c3ccc(C)o3)=C(O)C(=O)N2c2cc(C)on2)cc(Br)c1O (stereo not given)	-18	i	0	16	-4	x
CCOC(=O)C1=C(C)Nc2sc(C(=O)c3ccc(C)cc3)c(N)c2C1c1ccc(C(=O)OC)cc1 (stereo not given)	16	i	24	-12	67*	15
O=C(NC(Cc1c[nH]c2ccccc12)C(=O)O)c1cccs1 (stereo not given)	1	i	-4	8	-6	x
O=C(Nc1ccc(Cl)cc1)Nc1nnc(CSCc2ccc(Cl)cc2)s1	-6	i	15	8	5	x
Cc1ccc(-c2nnc(Nc3ccc4c(c3)OCO4)c3ccccc23)cc1S(=O)(=O)NC(C)C	20	i	29	28*	51*	15
CC(C)(C)C(=O)OCc1ccc(C2=CC(=O)CC(C)(C)C2=O)cc1	4	i	-6	-5	82*	82*
N#Cc1c(N)[nH]c2ccc(Sc3ccccc3)cc12	35	x	-5	-6	32	x
Cc1ccc(S(=O)(=O)CC(=O)Nc2ccc(Cl)cn2)cc1	20	i	-1	-5	-4	x
CSc1ccc(CN2CCC2(C)C(=O)NC2CCc3ccccc32)cc1 (stereo not given)	x	i	-4	-7	10	x
O=C(N/N=C/c1cc([N+](=O)[O-])cc([N+](=O)[O-])c1O)/C(=C\c1cccs1)NC(=O)c1ccccc1	-5	i	39*	-38	75*	74*
O=C(COc1ccc(S(=O)(=O)N2CCCCC2)cc1)Nc1ccccc1F	-42	i	-4	0	52*	55*
CCOC(=O)c1c(NC(=O)c2ccc(N3C(=O)[C@@H]4[C@H](C3=O)[C@H]3C=C[C@@H]4C3)cc2)sc2c1CC(C)CC2 (stereo not given in full)	-11	i	16	-1	51*	10
COc1ccccc1N1CCN(C(=O)C(=O)c2cn(CC(=O)N3CCCCCC3)c3ccccc23)CC1	5	u	4	3	-1	x
C=CC[N+]1(CC#CCOC(c2ccccc2)c2ccccc2)CCOCC1	-10	i	0	-1	-4	x
CC(C)Cc1ccc(CN2CCCC(NC(=O)CCN3CCCCC3=O)C2)cc1 (stereo not given)	-10	i	2	0	-3	x
N#CCCN(CCC#N)C(=O)C1c2ccccc2Oc2ccccc21	13	i	0	107	-31	x
O=C(c1ccc(Cl)cc1)[C@@H]1[C@@H]2C(=O)N(c3ccc(Cl)cc3)C(=O)[C@@H]2C2c3ccccc3C=NN21 (stereo not given in full)	-17	i	12	-4	69*	10
COCCNC(=O)C1(C)CCCN(Cc2ccc3ccccc3c2Br)C1 (stereo not given)	x	i	2	-87	2	x
Cc1ccc(C(NC(=O)/C=C\c2ccc3c(c2)OCO3)C(=O)Nc2ccc3c(c2)OCO3)cc1 (stereo not given)	6	i	6	8	55*	22
O=C1OCCN1C(=O)[C@H]1[C@H](c2ccc([N+](=O)[O-])cc2)C(c2cccc(Cl)c2)=NN1c1ccc(Br)cc1	-11	i	22	9	87*	6
Cc1c(C(=O)N2CCc3ccccc3C2)oc2ccc(S(=O)(=O)N3CC(C)CC(C)C3)cc12 (stereo not given)	-7	i	15	5	52*	4
O=C(NNS(=O)(=O)c1ccc([N+](=O)[O-])cc1)c1ccc([N+](=O)[O-])cc1	3	i	-3	-8	74*	77*
SMILES	CRFBP-R2 block	Myeloid diff MLP	NadD inh	NRP1-CendR mod	FAS-TE inh	FAS-TE conf
CC(=O)Nc1ccc(OCC(O)CN2C(C)CCCC2C)cc1 (stereo not given)	18	i	-2	10	-19	x
CC1(C)CC2CC(C)(CN2S(=O)(=O)c2ccc(C(=O)Nc3ccc(Cl)c(S(=O)(=O)N4CCOCC4)c3)cc2)C1 (stereo not given)	-36	i	9	10	80*	13
Cc1cccc(C2=NN(c3ccccc3)[C@@H](C(=O)N3CCOC3=O)[C@@H]2c2ccc([N+](=O)[O-])cc2)c1	20	i	20	-8	92*	17
COC(=O)C1CN(C(=O)COc2ccc(Cl)c(C)c2)c2ccccc2O1 (stereo not given)	-7	i	-10	13	10	x
COc1ccc(OCC(=O)NCc2nc(-c3ccccc3)no2)cc1	4	i	6	-13	-9	x
Cc1ccc(C(=O)OCN2C(=O)c3ccccc3C2=O)cc1S(=O)(=O)N1CCOCC1	4	i	1	-9	9	x
CCC(C)(C)C1CCC(=NNS(=O)(=O)c2ccc(C)c([N+](=O)[O-])c2)CC1 (stereo not given)	16	i	6	-7	73*	58*
CCC1=NN2C(=N)/C(=C/c3ccc(OS(=O)(=O)c4ccc(C)cc4)c(OC)c3)C(=O)N=C2S1	-14	i	29	-14	0	x
O=[N+]([O-])c1ccc(S(=O)(=O)Nc2nnc(C3CCCCC3)s2)cc1	17	i	5	9	50*	65*
CCCCCc1ccc(-c2ccc(OC)cc2)nc1	5	i	2	8	18	x
CCOC(=O)[C@@H]1[C@H]2COc3cc(OC)ccc3[C@H]2N2C(=O)N(c3cccc(Cl)c3)C(=O)[C@@]12C	-7	i	-3	4	74*	48*
N/C(=N\c1nc2c(c(=O)[nH]1)CCCC2)Nc1ccccc1Sc1ccccc1	-27	i	11	-1	51*	13
COc1ccc2cc(/C=N/NC(=O)c3ccc(CN(c4cccc(Cl)c4Cl)S(C)(=O)=O)cc3)c(Cl)nc2c1	-9	i	20	-4	69*	20
CSc1cccc(NC(=S)N(Cc2ccccc2)Cc2cccnc2)c1	6	i	-2	-14	17	x
CNC(=O)/C(C#N)=C/c1cn(CC(=O)OC)c2ccccc12	-7	i	-9	1	-5	x
CCOc1ccc(NC(=O)CN2C(=O)CSc3ccc(S(=O)(=O)N4CCCC4)cc32)cc1	-8	i	1	6	30	x
COC(=O)C1=CN(c2ccc(F)cc2)C(N)=C(C#N)C1c1ccccc1 (stereo not given)	x	i	x	7	x	x
CCCCn1nnc(NC(=O)c2sc3cc(Cl)ccc3c2Cl)n1	-60	i	-4	2	10	x
CCc1cccc(C)c1NC(=O)COC(=O)c1cc([N+](=O)[O-])ccc1N1CCOCC1	-2	i	-3	12	68*	69*
